Test results reported in PubChem BioAssay AID1159580 (chemical genetic matrix, 2015).
Several values for one entry are separate records, joined by “and”; a condition that tells them apart may be missing. Equal values may be shown once. The campaign covered roughly 5,500 compounds. About 2,000 (36%) were called active. About 18% were inconclusive and are not listed. Cut-off read from the data, not from the text of the source: active = normalized growth mostly below about 0.91 (no sharp cut-off); inconclusive = no clear call, values can overlap the other calls; inactive = mostly above about 0.92. This is one part of the list.

Assay: chemical genetic growth profiling, strain panel (AID 1159580);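 note: tested at 20 µM; growth read once vehicle control cultures reached saturation at 30 °C; 1 = growth at the plate median or of vehicle wells; lower values mean less growth of the strain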
Settings: S. cerevisiae deletion strains, growth OD

Measured: normalized growth

O=C1O[C@@H](CO)[C@H](O)[C@@H](O)[C@@H]1O
inactive: locus YAL021C, strain ccr4, stronger effect = lower value 0.997 | locus YAL026C, strain drs2, stronger effect = lower value 1.03 | locus YAL030W, strain snc1, stronger effect = lower value 1.01 | locus YBL061C, strain skt5, stronger effect = lower value 1.03 | locus YBR009C, strain hhf1, stronger effect = lower value 1.01 | locus YBR021W, strain FUR4, stronger effect = lower value 0.999 | locus YBR023C, strain chs3, stronger effect = lower value 1.02 | locus YBR171W, strain sec66, stronger effect = lower value 1.03 | locus YBR229C, strain ROT2, stronger effect = lower value 1 | locus YBR231C, strain swc5, stronger effect = lower value 1.08 | locus YBR279W, strain paf1, stronger effect = lower value 1.01 | locus YCL011C, strain gbp2, stronger effect = lower value 1.02 | locus YCL016C, strain dcc1, stronger effect = lower value 1.01 | locus YCL029C, strain bik1, stronger effect = lower value 0.99 | locus YCL061C, strain MRC1, stronger effect = lower value 1.01 | locus YCL069W, strain vba3, stronger effect = lower value 1.03 | locus YCR088W, strain abp1, stronger effect = lower value 1.02 | locus YDL005C, strain med2, stronger effect = lower value 1.03 | locus YDL035C, strain GPR1, stronger effect = lower value 1.01 | locus YDL040C, strain nat1, stronger effect = lower value 1.03 | locus YDL074C, strain BRE1, stronger effect = lower value 0.974 | locus YDL101C, strain DUN1, stronger effect = lower value 1.01 | locus YDL134C, strain PPH21, stronger effect = lower value 1.01 | locus YDL185W, strain tfp1, stronger effect = lower value 1 | locus YDL192W, strain arf1, stronger effect = lower value 1.01 | locus YDR001C, strain nth1, stronger effect = lower value 1.03 | locus YDR069C, strain doa4, stronger effect = lower value 1.02 | locus YDR101C, strain arx1, stronger effect = lower value 0.946 | locus YDR137W, strain rgp1, stronger effect = lower value 1.04 | locus YDR150W, strain NUM1, stronger effect = lower value 1 | locus YDR159W, strain sac3, stronger effect = lower value 1 | locus YDR162C, strain NBP2, stronger effect = lower value 1.02 | locus YDR195W, strain ref2 0.99 | locus YDR297W, strain sur2, stronger effect = lower value 1.02 | locus YDR318W, strain mcm21, stronger effect = lower value 1.01 | locus YDR334W, strain swr1, stronger effect = lower value 1.03 | locus YDR335W, strain msn5, stronger effect = lower value 1.01 | locus YDR388W, stronger effect = lower value 1.01 | locus YDR392W, strain spt3, stronger effect = lower value 1.06 | locus YDR502C, strain sam2, stronger effect = lower value 1 | locus YEL003W, strain gim4, stronger effect = lower value 1.02 | locus YEL037C, strain rad23, stronger effect = lower value 1.01 | locus YEL061C, strain CIN8 (second series), stronger effect = lower value 1.03 | locus YEL061C, strain CIN8, stronger effect = lower value 1 | locus YER015W, strain faa2, stronger effect = lower value 1.02 | locus YER016W, strain bim1, stronger effect = lower value 1.03 | locus YER110C, stronger effect = lower value 1.01 | locus YER111C, strain swi4, stronger effect = lower value 1.01 | locus YER155C, strain BEM2 (second series), stronger effect = lower value 1.06 | locus YER155C, strain BEM2, stronger effect = lower value 1.01 | locus YER167W, strain BCK2, stronger effect = lower value 1.01 | locus YFR010W, strain ubp6, stronger effect = lower value 1.01 | locus YGL078C, strain dbp3, stronger effect = lower value 1.01 | locus YGL086W, strain mad1, stronger effect = lower value 0.983 | locus YGL167C, strain pmr1, stronger effect = lower value 1.02 | locus YGL173C, strain kem1, stronger effect = lower value 1.05 | locus YGL227W, strain vid30, stronger effect = lower value 1.03 | locus YGL240W, strain doc1, stronger effect = lower value 1.04 | locus YGL248W, strain PDE1, stronger effect = lower value 0.996 | locus YGL253W, strain hxk2, stronger effect = lower value 1.03 | locus YGR135W, strain pre9, stronger effect = lower value 1.05 | locus YGR229C, strain SMI1, stronger effect = lower value 0.997 | locus YGR252W, strain gcn5, stronger effect = lower value 1.06 | locus YHR013C, strain ard1, stronger effect = lower value 1.08 | locus YHR027C, strain rpn1, stronger effect = lower value 1.02 | locus YHR030C, strain SLT2, stronger effect = lower value 1 and 0.985 | locus YHR079C, strain IRE1 (second series), stronger effect = lower value 1 | locus YHR079C, strain IRE1, stronger effect = lower value 0.979 | locus YHR094C, strain hxt1, stronger effect = lower value 1.01 | locus YHR129C, strain ARP1, stronger effect = lower value 1.02 | locus YHR142W, strain chs7, stronger effect = lower value 1.02 | locus YHR200W, strain rpn10, stronger effect = lower value 0.998 | locus YIL066C, strain RNR3, stronger effect = lower value 1 | locus YIL073C, strain SPO22, stronger effect = lower value 1.05 | locus YIL125W, strain kgd1, stronger effect = lower value 0.999 | locus YIR030C, strain dcg1, stronger effect = lower value 1 | locus YJL092W, strain hpr5, stronger effect = lower value 1.01 | locus YJL095W, strain BCK1 (second series), stronger effect = lower value 1.02 | locus YJL095W, strain BCK1, stronger effect = lower value 1 and 0.979 | locus YJL115W, strain asf1, stronger effect = lower value 1.02 | locus YJL129C, strain trk1, stronger effect = lower value 1.02 | locus YJL134W, strain LCB3, stronger effect = lower value 1.01 | locus YJL154C, strain vps35, stronger effect = lower value 1.02 | locus YJL164C, strain tpk1, stronger effect = lower value 1.01 | locus YJL166W, strain qcr8, stronger effect = lower value 1.02 | locus YJL168C, strain set2, stronger effect = lower value 0.997 | locus YJL187C, strain SWE1 (second series), stronger effect = lower value 0.989 | locus YJL187C, strain SWE1, stronger effect = lower value 1.02 | locus YJR043C, strain POL32, stronger effect = lower value 0.99
